High-throughput results as filed in PubChem.
Compounds with a hit are over-represented: about 7.3% of the library has one in this group of screens.
Rab9 prom act = activators of Rab9 promoter; Huh7 Rab9 promoter-luciferase reporter, luminescence, 24 h; Potency, µM (top dose mostly 9.22 µM), for the others: at the top dose activation, negative = inhibition, actives largely listed as activators; 2.8% of 320,000 active; further: % of control where 0% means no effect; nearly all actives have a fitted effect of over 60% in size
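Luminescence read-out: Huh7 cells stably expressing Rab9-luciferase, treated 24 h with compound at 37 °C, then lysed with luciferase reagent for 10 min at ambient before reading.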
FLuc counter = inhibits or activates purified firefly luciferase, miR-21 counter-screen | purified FLuc, Km substrates, luminescence inhibition | Potency, µM (titrated, usually from 57.5 µM), without a hit: at the highest dose activity change, negative = inhibition, most hits filed as inhibitors | 6.9% of 360,000 active | P08659;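 further: plate controls were vehicle for no effect and reference inhibitor for full effect; nearly all actives have a fitted effect of over 55% in size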
Target sequence (P08659 whole entry, looked up): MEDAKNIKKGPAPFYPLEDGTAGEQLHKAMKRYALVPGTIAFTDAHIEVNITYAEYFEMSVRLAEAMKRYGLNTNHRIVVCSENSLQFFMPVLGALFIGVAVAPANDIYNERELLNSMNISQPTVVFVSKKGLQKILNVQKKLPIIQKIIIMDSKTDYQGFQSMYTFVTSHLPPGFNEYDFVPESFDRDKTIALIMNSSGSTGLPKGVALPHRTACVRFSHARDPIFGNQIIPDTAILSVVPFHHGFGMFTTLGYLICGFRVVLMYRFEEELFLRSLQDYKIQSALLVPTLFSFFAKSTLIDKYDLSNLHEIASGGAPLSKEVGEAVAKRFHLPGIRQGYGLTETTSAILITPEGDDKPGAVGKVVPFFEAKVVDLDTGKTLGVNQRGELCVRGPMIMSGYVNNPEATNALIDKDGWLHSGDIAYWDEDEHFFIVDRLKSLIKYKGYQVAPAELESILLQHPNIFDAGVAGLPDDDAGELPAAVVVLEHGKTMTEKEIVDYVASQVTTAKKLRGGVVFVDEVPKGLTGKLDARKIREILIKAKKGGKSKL
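Purified P. pyralis luciferase, 10 nM final, with Km-level 10 uM D-luciferin and 10 uM ATP in 50 mM Tris acetate pH 7.5, 10 mM Mg acetate, 0.01% Tween-20, 0.05% BSA; 6-point qHTS titration about 60 µM downward; luminescence read.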
ELG1 genotoxic = inducers of genotoxicity in HEK293T ELG1-luciferase cells; 1.3% of 330,000 active; HEK293T ELG1-luciferase reporter, luminescence, 16 h; Potency, µM (top dose mostly 46 µM), for inactives: at the top dose activity change, positive = activation, most hits filed as activators; AID 504466; further: % of control where 0% means no effect; nearly all actives have a fitted effect of over 60% in size
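Genotoxic stress is detected as increased luminescence from luciferase-tagged ELG1 in HEK293T cells, measured with ONE-Glo after a 16 hr treatment at 37 °C.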
Luc counter = counter-screen: inhibitors of Kinase-Glo firefly luciferase. Potency, µM (series often up to 38.3 µM), for inactives: at the top dose activity change, negative = inhibition, hits mostly inhibitors. Kinase-Glo luciferase, ATP luminescence, 8 min. Q27757. 0.28% of 200,000 active; further: on the % scale 0 is the no-effect control and ±100 the full control effect; nearly all actives have a fitted effect of over 60% in size
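Light output from Kinase-Glo luciferase with luciferin and 10 uM ATP in 50 mM imidazole pH 7.2, KCl, MgCl2, Tween 20, BSA; compound pin-delivered, 8-min ambient incubation, then luminescence read.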
NPC1 promoter act = activators of NPC1 promoter | Huh7 NPC1 promoter luciferase reporter, 24 h | Potency, µM (top dose mostly 9.22 µM), for inactives: at the highest dose activation, hits mostly activators | 2.4% of 320,000 active; further: % of control where 0% means no effect; nearly all actives have a fitted effect of over 60% in size
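Luciferase expression driven by the NPC1 promoter was measured in stably transfected Huh7 cells after a 24 h compound incubation, using a luciferase reagent and a luminescence read.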
SMN2 splice up = increases expression of the SMN2 splice variant; Potency, µM (top dose mostly 46.1 µM), without a hit: at the highest dose activity change, positive = activation, most hits filed as activators; HEK293 SMN2-luciferase splicing reporter, luminescence, 30-36 h; 2.8% of 210,000 active; further: % of control where 0% means no effect; nearly all actives have a fitted effect of over 55% in size
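qHTS luciferase splicing reporter: luminescence rises when SMN2 exon 7 is included in transfected HEK293 cells. Compound exposure lasted 30-36 h at 37C, with 4.5 mM final sodium butyrate as control, followed by a ONE-Glo read.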
* hit, by the source's call; ? = inconclusive; . = not tested or not shown; [ ] = dose if it differs, or a comment. The call rests on the fitted dose curve; in most records, active means well fitted curve in the direction sought with a large enough effect; inconclusive means small, poorly fitted or top-dose-only effect, or another doubt; inactive means no such curve, though single readings can be large; an effect the other way counts as inactive or inconclusive. Potency means the concentration at half of the fitted maximal effect.

SMILES | Rab9 prom act | FLuc counter | ELG1 genotoxic | Luc counter | NPC1 promoter act | SMN2 splice up
O=C(Cn1cnc2ccccc2c1=O)Nc1ccc2c(c1)OCO2 | ? | 19µM* | ? | -3% | 24% | ?
O=C(O)/C=C\c1c2ccc(=O)c(O)c-2oc2c(O)c(O)ccc12 | . | . | . | -3%[7.66 µM] | . | -8%[9.22 µM]
CN(CCC#N)C(=O)c1cc2c(s1)-c1ccccc1SC2 | 2.5µM* | 11µM* | ? | . | 2.2µM* | .
CCOC(=O)c1ccc(NC(=O)COCc2cc(-c3ccc4c(c3)OCO4)on2)cc1 | . | 5% | . | . | . | .
CS(=O)(=O)Nc1ccc(C(=O)NCCc2ccccc2)cc1 | 2µM* | ? | ? | -4% | ? | 11µM*
COc1ccc(Nc2nc3ccccc3c(=O)s2)c(OC)c1 | 3% | 4% | 2% | -1% | 0% | 6%
CCCCNC(=O)c1cc(-c2ccc3c(c2)OCO3)on1 | 2µM* | 2.7µM* | ? | . | 3.5µM* | .
CCc1ccc(C(=O)/C=C/NCc2ccc(F)cc2)cc1 | ? | ? | 15% | 2% | 18% | 27%
CCc1ccccc1N(CC)C(=O)C(=O)Nc1ccc2nc3n(c(=O)c2c1)CCCCC3 | . | -1% | . | . | . | -3%
CCc1nnc(NC(=O)c2cccc(C(=O)Nc3nnc(CC)s3)n2)s1 | -42% | 19µM* | -8% | 2% | -32% | -95%
O=C(COC(=O)c1n[nH]c2ccccc12)c1cc(F)ccc1F | 2% | ? | -1% | -4% | -1% | -20%
COc1ccc(NC(=O)Nc2ccc(N(C)C)cc2)cc1 | 2.2µM* | 3µM* | ? | 3% | 2.5µM* | 13µM*
COc1ccc(-n2sc3ccc(F)cc3c2=O)cc1 | 3.5µM* | ? | 5% | . | ? | .
CCC(C)(C)c1ccc(OCC(=O)Nc2ccncc2)cc1 | -3% | 7.6µM* | -1% | . | 0% | .
CCn1nc(NS(=O)(=O)c2ccc([N+](=O)[O-])cc2)c2cc3cc(C)ccc3nc21 | 11% | 11µM* | 5% | . | -2% | .
O=C(CCc1nnc(-c2ccc(-c3ccccc3)cc2)o1)N1CCCCC1 | ? | 13µM* | ? | . | ? | .
O=C(CCS(=O)(=O)c1ccccc1)Nc1nc2cc3c(cc2s1)OCO3 | 19% | 13µM* | 10% | . | 22% | .
CCOc1ccc(C(=O)NCCc2ccccc2)cc1 | 0.32µM* | 1.1µM* | 0.58µM* | -11% | 0.4µM* | 3.5µM*
CCCCn1cc(S(=O)(=O)c2ccc(CC)cc2)c(=O)c2cc(F)c(N3CCOCC3)cc21 | . | -8% | . | . | . | .
COc1ccc(/C=N/Nc2nc(-c3cccc(S(=O)(=O)N4CCCC4)c3)cs2)cc1OC | -13% | ? | -7% | -1% | -1% | -66%
Cc1ccccc1OCCSc1nc2ccc(NC(=O)c3cccs3)cc2s1 | . | -5% | . | . | . | .
Cc1csc(NC(=O)C2COc3ccccc3O2)n1 (configuration not stated) | 0.45µM* | 1.2µM* | 0.52µM* | -12% | ? | ?
O=C(Nc1ccc(OCc2cc(=O)n3c4c(sc3n2)CCCC4)cc1)c1ccccc1 | . | -1% | . | . | . | -2%
C/C(=N\NC(=O)c1ccncc1)c1ccc(NC(=O)c2ccc(Cl)cc2)cc1 | 27% | . | ? | . | 8% | .
COc1cc(OC)cc(C(=O)/C=C2\Sc3ccccc3N2C)c1 | ? | 7.6µM* | ? | . | ? | .
SMILES | Rab9 prom act | FLuc counter | ELG1 genotoxic | Luc counter | NPC1 promoter act | SMN2 splice up
COc1ccc(-c2cc(-c3ccccc3)nc(N3CCCC3)n2)cc1OC | 0% | ? | -2% | -2% | 0% | ?
COc1cccc(N2CCN(C(=O)c3cccc(NC(=O)c4nsc5ccccc45)c3)CC2)c1 | . | 1.9µM* | . | . | . | .
COc1ccc2nc(/C=N/NC(=O)CCNC(=O)OC(C)(C)C)ccc2c1 | ? | 13µM* | 8% | . | ? | .
Cc1ccc(NC(=O)c2cccc(C(=O)Nc3ccc(C)cc3C(=O)O)c2)c(C(=O)O)c1 | -4%[1.84 µM] | 27µM* | -11% | . | -1% | .
CCCCOC(=O)c1ccc(NC(=O)c2c(OC)cccc2OC)cc1 | -3% | -9% | 0% | 2% | -7% | -14%
Cc1ccc(OCC(=O)Nc2ccc(F)cc2)cc1C | -2% | 19µM* | ? | -1% | -2% | 6%
COc1ccc(Cl)cc1NC(=O)Cn1cnc2c1c(=O)n(C)c(=O)n2C | . | 0% | . | . | . | .
COC(=O)N/N=C/c1cccc(OCCSc2ccc(Cl)cc2)c1 | 27% | -27% | 1% | 1% | ? | 11µM*
CSc1ccc(Cc2ccc(Cl)cc2Cl)nn1 | ? | 17µM* | 12% | 1% | 28% | -11%
Cc1nn(-c2ccccc2Cl)c(Cl)c1/C=N/Nc1nc2ccccc2s1 | -31% | 0.17µM* | 23% | -8% | -20% | -90%
O=[N+]([O-])c1cccc(N/N=C/c2cccc(O)c2O)c1 | 2% | 15µM* | ? | 0% | -17% | ?
CCOC(=O)c1ccc(NC(=O)c2oc3ccc4c(c3c2C)C(=O)CC(C)(CC)O4)cc1 (configuration not stated) | . | -16% | . | . | . | 5%
O=C(Nc1ccc(S(=O)(=O)NCc2ccccc2)cc1)Nc1ccc2c(c1)OCO2 | 27% | 21µM* | ? | 0% | 30% | ?
O=C1SC(SCc2ccccc2)=N/C1=C\c1ccco1 | . | -18% | . | 1% | . | -17%
CC1CCCCN1Cc1c(O)ccc2c(=O)c(-c3nc4ccccc4s3)c(N)oc12 (configuration not stated) | -7% | 12µM* | 2% | -7% | 2% | 14%
CC(=O)NNc1nc(-c2ccc(NC(C)=O)cc2)cs1 | -2% | 1% | -1% | -2% | 0% | 13%
Cc1cccc(-c2nnc(SCC(=O)N3CCCCC3)o2)c1 | . | ? | . | . | . | 4.5µM*
CCOc1cc(-c2ccc(OC(=O)c3ccc(C)cc3)c(OC)c2)cc(=O)c2c(C)oc(C)c12 | . | -10% | . | . | . | .
COc1ccc(CCNC(=O)Cn2cc(S(=O)(=O)Cc3ccc(F)cc3)c3ccccc32)cc1OC | . | 4% | . | . | . | .
O=C(Cc1ccc(Br)cc1)c1ccc(O)cc1O | ? | 15µM* | ? | . | 3.2µM* | .
CCc1ccc(NC(=O)c2cc3sc(Cl)cc3n2C)cc1 | . | 5.4µM* | . | . | . | 13µM*
Cc1ccc(Cn2c(=O)n(-c3cccc(C(F)(F)F)c3)c(=O)c3c(C)c(C)sc32)c(C)c1 | . | 1% | . | . | . | 2%
O=C(CN1C(=O)COc2ccccc21)NCCc1ccc(Cl)cc1 | . | -19% | . | . | . | .
O=C(NC(=S)Nc1ccccn1)c1ccc(-c2ccccc2)cc1 | 0.28µM* | 1.5µM* | ? | . | 0.11µM* | .
Cn1c(N)c(C(=O)CSc2ccc3c(c2)OCCO3)c(=O)n(C)c1=O | 6% | ? | -7% | -7% | -1% | -20%
COc1ccc(NC(=O)/C(C#N)=C/c2ccc(C)o2)cc1 | . | 2.7µM* | . | . | . | 13µM*
CCOc1ccc(CCNC(=O)Cn2nc(-c3ccc(C)cc3)ccc2=O)cc1OCC | . | -7% | . | . | . | .
